# Data published in PubChem BioAssay (Tox21).
# Inconclusive results are not listed. Entries that show only a call come without a potency. Calls of active or inactive are those of the source. Unless noted, calls follow the shape of the dose curve; as a rule, active = well fitted curve in the direction sought with a large enough effect in the repeat runs; inconclusive = weak or mixed curves; inactive = no such curve, though single readings can be large; an effect the other way counts as inactive or inconclusive.
# Experiments:
# [1] = qHTS assay to identify small molecule agonists of the progesterone receptor (PR) signaling pathway - cell viability counter screen (AID 1346799; calls by dose curve; also: nearly all actives have a fitted effect of over 45% in size; also: potency is read from the fitted curve at half-maximal effect)
# Procedure, shortened: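 PR-UAS-bla HEK293T cells, 3,000 per well in medium with 2% charcoal-stripped FBS, were preincubated 6 hr at 37C, then exposed to compounds for 16 hr; viability was read as CellTiter-Glo luminescence after 30 min at room temperature.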
# [2] = qHTS assay to identify small molecule antagonists of the TGF-beta/Smad signaling pathway - cell viability counter screen (AID 1346824); also: nearly all actives have a fitted effect of over 50% in size; also: potency is read from the fitted curve at half-maximal effect
# Procedure, shortened: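 SBE-bla HEK 293T cells, incubated overnight, then compound plus 0.25 ng/mL TGF-beta1 (stock added) for 5 hr at 37 C. Viability was read in the same wells by CellTiter-Glo luminescence after 30 min at room temperature.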
# [3] = qHTS assay to identify small molecule agonists of the TGF-beta/Smad signaling pathway - cell viability counter screen (AID 1346829); also: nearly all actives have a fitted effect of over 45% in size; also: potency is read from the fitted curve at half-maximal effect
# Procedure, shortened: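 HEK 293T SBE-bla line, 5 hr compound exposure at 37 C, multiplexed CellTiter-Glo viability read by luminescence.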
# [4] = target: Thyrotropin-releasing hormone receptor (Homo sapiens) (UniProt P34981); assay: qHTS assay to identify small molecule antagonists of the thyrotropin-releasing hormone receptor (TRHR) signaling pathway (AID 1346877; active = well fitted inhibition curve with a large enough effect in the repeat runs, not every such curve was filed as active; also: potency is read from the fitted curve at half-maximal effect)
# Chain of Thyrotropin-releasing hormone receptor (Homo sapiens) (P34981 whole entry, looked up): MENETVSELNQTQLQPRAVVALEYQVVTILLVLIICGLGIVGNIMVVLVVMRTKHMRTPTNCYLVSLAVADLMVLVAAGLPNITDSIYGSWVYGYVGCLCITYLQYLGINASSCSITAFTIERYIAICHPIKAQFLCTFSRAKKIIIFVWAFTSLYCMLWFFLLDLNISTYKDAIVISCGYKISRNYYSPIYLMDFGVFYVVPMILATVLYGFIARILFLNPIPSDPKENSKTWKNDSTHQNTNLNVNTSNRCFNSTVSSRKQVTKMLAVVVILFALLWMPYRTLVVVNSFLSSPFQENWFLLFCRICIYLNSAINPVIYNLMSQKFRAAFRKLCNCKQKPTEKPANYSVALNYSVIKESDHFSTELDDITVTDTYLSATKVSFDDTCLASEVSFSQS
# Procedure, shortened: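 Following an 18 h incubation at 37 °C and a 2 h calcium dye load, TRHR-HEK293 cells were exposed to compound (5 min, room temperature) and challenged with TRH, 1 nM final.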
# [5] = target: Thyrotropin-releasing hormone receptor (Homo sapiens) (UniProt P34981); assay: qHTS assay to identify small molecule agonists of the thyrotropin-releasing hormone receptor (TRHR) signaling pathway (AID 1346891; calls by dose curve; also: potency is read from the fitted curve at half-maximal effect; as to activation: series mostly up to about 58 µM)
# Procedure, shortened: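 TRHR-expressing HEK293 cells were plated 18 h at 37 °C/5% CO2, loaded with calcium dye 2 h at 37 °C, then given compound in DMSO; fluorescence was read kinetically for 3 min at 1 s intervals.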
# [6] = qHTS assay to identify small molecule antagonists of the progesterone receptor (PR) signaling pathway - cell viability counter screen (AID 1346798); also: nearly all actives have a fitted effect of over 50% in size; also: potency is read from the fitted curve at half-maximal effect
# Procedure, shortened: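 PR-UAS-bla HEK293T cells in medium with 2% charcoal-stripped FBS were treated with compounds plus R5020 for 16 hr at 37C. Cell viability was then read by CellTiter-Glo luminescence after 30 min at room temperature in the same wells.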
# [7] = qHTS assay to identify small molecule agonists of the TGF-beta/Smad signaling pathway (AID 1346859; active = well fitted activation curve with a large enough effect in the signal ratio in the repeat runs, not every such curve was filed as active; the % refers to the signal ratio; also: series mostly up to about 77 µM)
# Procedure, shortened: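 HEK 293T cells stably carrying a beta-lactamase reporter driven by the Smad binding element were seeded overnight, exposed to DMSO-dissolved compounds for 5 hr at 37 C, 5% CO2, then loaded with FRET substrate for 2 hr at room temperature.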
# [8] = target: Progesterone receptor (Homo sapiens) (UniProt P06401); assay: qHTS assay to identify small molecule antagonists of the progesterone receptor (PR) signaling pathway (AID 1346795; active = well fitted inhibition curve with a large enough effect in the signal ratio in the repeat runs, not every such curve was filed as active; the % refers to the signal ratio; also: potency is read from the fitted curve at half-maximal effect)
# Chain of Progesterone receptor (Homo sapiens) (P06401 whole entry, looked up): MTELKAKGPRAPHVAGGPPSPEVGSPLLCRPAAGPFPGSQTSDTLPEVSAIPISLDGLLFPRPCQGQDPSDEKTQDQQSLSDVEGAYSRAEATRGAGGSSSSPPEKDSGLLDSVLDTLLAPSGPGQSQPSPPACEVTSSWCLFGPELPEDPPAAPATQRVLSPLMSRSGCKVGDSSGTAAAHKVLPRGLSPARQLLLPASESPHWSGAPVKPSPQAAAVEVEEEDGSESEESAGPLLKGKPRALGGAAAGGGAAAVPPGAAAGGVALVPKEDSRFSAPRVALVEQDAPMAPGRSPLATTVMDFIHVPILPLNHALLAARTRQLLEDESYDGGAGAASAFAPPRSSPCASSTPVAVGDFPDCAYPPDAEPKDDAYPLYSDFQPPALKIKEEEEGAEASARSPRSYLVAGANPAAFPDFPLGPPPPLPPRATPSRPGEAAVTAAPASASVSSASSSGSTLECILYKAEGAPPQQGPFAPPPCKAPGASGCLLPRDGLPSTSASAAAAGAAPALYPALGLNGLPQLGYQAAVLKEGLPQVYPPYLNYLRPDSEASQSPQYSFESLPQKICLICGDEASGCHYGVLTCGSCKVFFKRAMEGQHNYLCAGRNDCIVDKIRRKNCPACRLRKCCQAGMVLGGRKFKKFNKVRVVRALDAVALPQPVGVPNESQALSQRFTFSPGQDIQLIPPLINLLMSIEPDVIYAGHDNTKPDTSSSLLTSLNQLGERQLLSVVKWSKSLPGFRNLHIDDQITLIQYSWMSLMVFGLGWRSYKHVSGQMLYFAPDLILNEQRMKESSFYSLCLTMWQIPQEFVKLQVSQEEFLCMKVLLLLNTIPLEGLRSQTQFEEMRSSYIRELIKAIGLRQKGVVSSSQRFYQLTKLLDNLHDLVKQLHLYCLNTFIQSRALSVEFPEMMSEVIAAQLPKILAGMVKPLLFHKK
# Procedure, shortened: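 PR-UAS-bla HEK293T cells carrying a UAS-driven beta-lactamase reporter were plated in medium with 2% charcoal-stripped FBS and rested 6 hr at 37C. Compounds were added with 1 nM R5020 (final) for 16 hr, then FRET substrate loaded 2 hr at room temperature.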
SMILES,Potency [1],Potency [2],Potency [3],Potency [4],Potency [5],Potency [6],Potency [7],Potency [8]
Nc1ccc2c3c(cccc13)-c1ccccc1-2,inactive,inactive,inactive,inactive,31.2 µM (active),–,–,–
CCCCCCCCCCCCCCCCCC[N+](C)(C)C,54.6 µM (active),43.8 µM (active),43.8 µM (active),30.3 µM (active),34.8 µM (active),48.7 µM (active),inactive,–
CC(C)(C)C1CCC(CC2=C(O)c3ccccc3C(=O)C2=O)CC1 (centres undefined),inactive,inactive,inactive,–,–,inactive,inactive,–
CC1=C(C(=O)OC(C)C)C(c2cccc([N+](=O)[O-])c2)C(C(=O)OC2CN(C(c3ccccc3)c3ccccc3)C2)=C(N)N1 (centres undefined),–,inactive,–,inactive,inactive,–,inactive,–
CCOc1ccc2nc3cc(N)ccc3c(N)c2c1,inactive,inactive,inactive,inactive,–,–,–,–
O=C(Nc1ccc(Oc2ccc(Cl)cc2)c(Cl)c1)c1cc(I)cc(I)c1O,–,inactive,inactive,inactive,inactive,–,inactive,–
O=C(Nc1cccc(C(F)(F)F)c1)c1cc(Br)cc(Br)c1O,–,–,–,inactive,inactive,21.7 µM (active),–,–
Cc1[nH]cnc1C[C@H]1CCc2c(C)c3ccccc3n2C1=O,–,–,inactive,inactive,–,–,inactive,37.6 µM (active)
CCOC(=O)O[C@H](C)OC(=O)c1ccc2c(c1)cc(C(=O)NC1CCN(C(C)C)CC1)n2Cc1cc(-c2ccc(Cl)s2)on1,22.7 µM (active),–,45.8 µM (active),inactive,inactive,22.7 µM (active),–,–
CCCCCCCCCOC(=O)c1ccc(O)cc1,–,inactive,–,–,–,–,inactive,–
CC[C@@]1(O)C(=O)OCc2c1cc1n(c2=O)Cc2cc3c(CN(C)C)c(O)ccc3nc2-1,–,–,inactive,–,–,–,–,–
CCN(CC)CCCC(C)Nc1c2ccc(Cl)cc2nc2ccc(OC)cc12 (centres undefined),–,–,inactive,inactive,inactive,13.3 µM (active),–,–
CN1CCC(Nc2ncc3ncnc(Nc4ccc(F)c(Cl)c4)c3n2)CC1,9.44 µM (active),inactive,inactive,inactive,inactive,16.8 µM (active),–,–
NC(=O)C1(N2CCCCC2)CCN(CCCN2c3ccccc3CCc3ccc(Cl)cc32)CC1,16.8 µM (active),–,–,inactive,inactive,23.7 µM (active),–,23.7 µM (active)
ON=C1CCCC1,63.3 µM (active),inactive,inactive,inactive,inactive,inactive,inactive,inactive
CC[C@@]1(O)C(=O)OCc2c1cc1n(c2=O)Cc2c-1nc1ccccc1c2/C=N/OC(C)(C)C,inactive,inactive,inactive,inactive,inactive,inactive,–,–
CCc1cc(Cc2cc(CC)c(N)c(CC)c2)cc(CC)c1N,54.5 µM (active),–,inactive,inactive,inactive,68.6 µM (active),inactive,–
O=c1[nH]sc2ccccc12,30.6 µM (active),inactive,inactive,–,–,27.3 µM (active),inactive,–
OCCN(CCO)c1nc(N2CCCCC2)c2nc(N(CCO)CCO)nc(N3CCCCC3)c2n1,–,inactive,inactive,inactive,12 µM (active),–,–,–
